Hits are enriched below; roughly 4.1% of the tested compounds scored in any of these assays.
DAX1 inh-1: DAX1 (NR0B1) inhibition, primary screen; 370,000 tested, 1.1% active; AID 652010; inhibition, % at 6.8 µM; HEK293T StAR-luciferase reporter, SF-1/DAX-1 repression relief;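 active means inhibition above the mean over all tested compounds plus 3 SD, cut at about 3.6% in these data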;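 further: higher inhibition means more luminescence from relief of DAX-1 repression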
DAX1 inh-2: inhibits human nuclear receptor DAX1. P51843. HEK293 Gal4-DAX1 luciferase reporter, luminescence. inhibition, % at 6.75 µM. 340,000 tested, 0.99% active. AID 504766;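 active means inhibition above the mean over all tested compounds plus 3 SD, cut at about 4.2% in these data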;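 further: inhibition shows as a rise in luminescence from relieved DAX1 repression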
hgDAF12 agonist: activates the H. glycines DAF-12 receptor ligand-binding domain; activation, % at 6.8 µM; HEK293 GAL4-hgDAF12 UAS-luciferase reporter, agonist luminescence; normalized to butyrate control; AID 687014; 370,000 tested, 1.8% active;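 active means activation above a cutoff set at the mean of all screened compounds plus 3 SD, cut at about 10% in these data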
ssDAF12 agonist: activates DAF-12 receptor from parasite S. stercoralis. HEK293 ssDAF-12/GRIP1 lit1-tk-luc reporter, luminescence; % of 3 µM dafachronic acid response. activation, % at 6.8 µM. 370,000 tested, 1% active;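 active means activation above the mean over all tested compounds plus 3 SD, cut at about 0.9% in these data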
hcDAF12 agonist: activates DAF-12 receptor from parasite H. contortus; activation, % at 6.8 µM; 370,000 tested, 1.4% active; HEK293 hcDAF-12 lit1-tk-luc reporter, luminescence; 0% DMSO, 100% Δ7-dafachronic acid; AID 652067;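 active means activation above the mean of all tested compounds plus 3 SD, cut at about 5.5% in these data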
DAX1 inh confirm: NR0B1 (human) inhibition, confirmation; AID 652134; inhibition, % at 6.8 µM; shares compounds with DAX1 inh-1; 2,400 tested, 87% active; HEK293T StAR-promoter luciferase reporter, SF-1/DAX-1 repression;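 active means inhibition above the average of every tested compound plus 3 SD, cut at about 3.8% in these data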;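 further: active compounds raise luminescence by relieving repression of the StAR reporter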
Target sequence (P51843 whole entry, looked up): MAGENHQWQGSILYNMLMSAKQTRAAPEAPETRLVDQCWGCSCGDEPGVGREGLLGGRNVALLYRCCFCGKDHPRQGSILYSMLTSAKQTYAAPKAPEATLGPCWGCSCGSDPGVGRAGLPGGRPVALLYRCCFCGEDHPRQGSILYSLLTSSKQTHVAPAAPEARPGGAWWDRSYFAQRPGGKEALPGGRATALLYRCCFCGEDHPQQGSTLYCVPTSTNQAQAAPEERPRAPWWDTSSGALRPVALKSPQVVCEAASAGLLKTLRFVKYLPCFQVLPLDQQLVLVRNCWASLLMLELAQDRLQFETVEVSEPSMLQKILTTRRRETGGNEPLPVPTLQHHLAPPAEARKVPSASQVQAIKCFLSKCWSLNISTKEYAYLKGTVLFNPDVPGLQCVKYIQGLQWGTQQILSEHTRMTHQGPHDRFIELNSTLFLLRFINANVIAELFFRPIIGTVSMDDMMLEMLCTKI
SF1 mutant ctr: counter-screen for DAX1 inhibitors: nonselective inhibitors with SF-1 AF2 mutant | HEK293 StAR-luciferase, luminescence | AID 652136 | inhibition, % at 6.8 µM | shares compounds with DAX1 inh-1 | 2,400 tested, 78% active;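 active means inhibition above the mean of all tested compounds plus 3 SD, cut at about 3% in these data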
A number is an active result.

CCN(CC(=O)Nc1ccc2c(c1)OCCO2)C(=O)c1ccc(C(F)(F)F)cc1 was read as DAX1 inh-1 5.2, DAX1 inh-2 inactive, hgDAF12 agonist inactive, ssDAF12 agonist inactive, hcDAF12 agonist inactive, DAX1 inh confirm 5.9 and SF1 mutant ctr 3.0.
Screening CC(C)OC(=O)c1ccc2ccc(-c3ccccc3)nc2c1 returned DAX1 inh-1 8.4, hgDAF12 agonist inactive, ssDAF12 agonist inactive, hcDAF12 agonist inactive, DAX1 inh confirm 15 and SF1 mutant ctr 7.3.
`Cc1cccc(OCCn2c(=O)n(C)c3ccccc32)c1` gave DAX1 inh-1 5.8, DAX1 inh-2 inactive, hgDAF12 agonist 12.7, ssDAF12 agonist inactive, hcDAF12 agonist inactive, DAX1 inh confirm 7.2 and SF1 mutant ctr 4.3.
For Cc1cc(=O)[nH]c(SCc2nc3ccccc3s2)n1 the results were DAX1 inh-1 inactive, DAX1 inh-2 inactive, hgDAF12 agonist inactive, ssDAF12 agonist inactive and hcDAF12 agonist inactive.
COc1ccc(OC)c(CN2CCN(C(=O)CN3C(=O)NC4(CCCC4)C3=O)CC2)c1 was read as DAX1 inh-1 4.9, DAX1 inh-2 inactive, hgDAF12 agonist inactive, ssDAF12 agonist inactive, hcDAF12 agonist inactive, DAX1 inh confirm inactive and SF1 mutant ctr inactive.
Cc1ccc2nc(/C(C#N)=C/c3ccc(O)c(O)c3)[nH]c2c1 was read as DAX1 inh-1 inactive, DAX1 inh-2 inactive, hgDAF12 agonist inactive, ssDAF12 agonist inactive and hcDAF12 agonist inactive.
CC(=O)Nc1ccc(C(=O)Nc2ccc3c(c2)OCO3)cc1 was read as DAX1 inh-1 inactive, DAX1 inh-2 inactive, hgDAF12 agonist inactive, ssDAF12 agonist inactive and hcDAF12 agonist inactive.
Cc1cc(C)n(-c2ccc(C(=O)Nc3ccccn3)cc2)n1 was read as DAX1 inh-1 4.7, DAX1 inh-2 inactive, hgDAF12 agonist 12, ssDAF12 agonist inactive, hcDAF12 agonist inactive, DAX1 inh confirm 11 and SF1 mutant ctr 5.4.
`O=C(COC(=O)c1ccc(O)cc1O)Nc1nnc(-c2ccccc2)o1` gave DAX1 inh-1 inactive, DAX1 inh-2 inactive, hgDAF12 agonist inactive, ssDAF12 agonist inactive and hcDAF12 agonist inactive.
CN(C)c1ccc(/C=N/NC(=O)c2ccc3c(c2)OCCO3)cc1 was read as DAX1 inh-1 inactive, DAX1 inh-2 inactive, hgDAF12 agonist inactive, ssDAF12 agonist inactive and hcDAF12 agonist inactive.
Screening O=C(Nc1ccccc1F)N1CCc2ccccc2C1 returned DAX1 inh-1 6.4, DAX1 inh-2 inactive, hgDAF12 agonist inactive, ssDAF12 agonist inactive, hcDAF12 agonist inactive, DAX1 inh confirm 6.8 and SF1 mutant ctr 7.1.
Cc1nc(C)c(-c2csc(Nc3ccc(O)cc3C)n2)s1 was read as DAX1 inh-1 inactive, DAX1 inh-2 inactive, hgDAF12 agonist inactive, ssDAF12 agonist inactive and hcDAF12 agonist inactive.
For CN(C(=O)c1cc(COc2c(F)cccc2F)on1)C1CCOC1 (stereo not drawn) the results were DAX1 inh-1 5.1, DAX1 inh-2 inactive, hgDAF12 agonist inactive, ssDAF12 agonist inactive, hcDAF12 agonist inactive, DAX1 inh confirm inactive and SF1 mutant ctr inactive.
For COc1ccc(-c2ncnc(C(F)(F)F)c2-c2csc(C)n2)c(O)c1 the results were DAX1 inh-1 inactive, DAX1 inh-2 inactive, hgDAF12 agonist inactive, ssDAF12 agonist inactive and hcDAF12 agonist inactive.
Cc1ccc(C(=O)NC(=S)Nc2ccccc2C(F)(F)F)cc1 was read as DAX1 inh-1 inactive, DAX1 inh-2 inactive, hgDAF12 agonist inactive, ssDAF12 agonist inactive and hcDAF12 agonist inactive.
O=C(OC12CCCN(C1)/C(=C/c1ccc(Cl)cc1)C2)C1CCCC1 (stereo not drawn) was read as DAX1 inh-1 inactive, hgDAF12 agonist inactive, ssDAF12 agonist inactive and hcDAF12 agonist inactive.
Screening CCC(=O)C1CCCN(C(=O)CCc2nnc(-c3ccc(C(C)=O)s3)o2)C1 (stereo not drawn) returned DAX1 inh-1 5.3, DAX1 inh-2 inactive, hgDAF12 agonist inactive, ssDAF12 agonist inactive, hcDAF12 agonist 6.0, DAX1 inh confirm 6.8 and SF1 mutant ctr 4.8.
For COc1cccc(-c2nnc(-c3ccc4ccccc4c3)o2)c1 the results were DAX1 inh-1 5.5, DAX1 inh-2 inactive, hgDAF12 agonist inactive, ssDAF12 agonist inactive, hcDAF12 agonist inactive, DAX1 inh confirm 15 and SF1 mutant ctr 6.1.
For CC(=O)c1ccc(N(C(=O)Cn2nnc(-c3ccccc3)n2)C(C(=O)NC2CCCCC2)c2ccccn2)cc1 (stereo not drawn) the results were DAX1 inh-1 inactive, DAX1 inh-2 inactive, hgDAF12 agonist inactive, ssDAF12 agonist inactive and hcDAF12 agonist inactive.
For COc1ccc(COc2cccnc2N)cc1 the results were DAX1 inh-1 inactive, DAX1 inh-2 inactive, hgDAF12 agonist inactive, ssDAF12 agonist inactive and hcDAF12 agonist inactive.
For Cc1ccccc1CS(=O)(=O)Cc1ccc(C(=O)Nc2c(C)cccc2C)o1 the results were DAX1 inh-1 inactive, hgDAF12 agonist inactive, ssDAF12 agonist inactive and hcDAF12 agonist inactive.
For C=CCN1[C@H](C)COc2cc(F)ccc2S1(=O)=O the results were DAX1 inh-1 inactive, hgDAF12 agonist inactive, ssDAF12 agonist inactive and hcDAF12 agonist inactive.
Screening Cc1c(OC(=O)c2ccc([N+](=O)[O-])cc2)c2c(c[n+]1C)COC(C)(C)OC2 returned DAX1 inh-2 inactive.
For CCN(CC)c1ccc(C2NC(=O)c3ccccc3N2)cc1 (stereo not drawn) the results were DAX1 inh-1 7.4, DAX1 inh-2 inactive, hgDAF12 agonist inactive, ssDAF12 agonist 1.1, hcDAF12 agonist 7.9, DAX1 inh confirm inactive and SF1 mutant ctr inactive.
`COc1cc(Cl)ccc1OCc1cc(C(=O)N2C[C@H]3CC[C@H]2C3)no1` gave DAX1 inh-1 5.5, DAX1 inh-2 inactive, hgDAF12 agonist inactive, ssDAF12 agonist inactive, hcDAF12 agonist inactive, DAX1 inh confirm 4.7 and SF1 mutant ctr 4.0.
Screening COC(=O)c1nccc2c1[nH]c1ccccc12 returned DAX1 inh-1 inactive, DAX1 inh-2 inactive, hgDAF12 agonist inactive, ssDAF12 agonist inactive and hcDAF12 agonist inactive.
Screening O=C(Nc1ccc(F)c(Cl)c1)c1csc([C@@H]2C[C@H](O)[C@@H](CO)O2)n1 returned DAX1 inh-1 4.7, hgDAF12 agonist inactive, ssDAF12 agonist inactive, hcDAF12 agonist inactive, DAX1 inh confirm inactive and SF1 mutant ctr inactive.

Screening results: PubChem BioAssay, The Scripps Research Institute Molecular Screening Center
